From PubChem
Most compounds without a hit are left out; they make up all but 1.4% or so of the library.
uPA generation: cell surface uPA generation inhibition. cell surface uPA generation assay, qHTS. Potency, µM (top dose mostly 38.3 µM), inactives show top-dose activity change, negative = inhibition, most hits filed as inhibitors. actives 0.31% (n = 330,000). AID 540303; active = well fitted inhibition curve with a large enough effect; inconclusive = small, poorly fitted or top-dose-only effect; inactive = no such curve, though single readings can be large or run the other way; tested in mouse RAW 264.7 cells; also: potency is read from the fitted curve at half-maximal effect; % is scaled to controls: 0 for no effect and ±100 for the full control effect; nearly all actives have a fitted effect of over 55% in size
BRCA1 expr up: increases BRCA1 expression | MCF7-BRCA1-FFLuc reporter, luminescence, 48 h; response scale: scaled: vehicle 0%, 10 µM genistein 100% | Potency, µM (doses to about 46.1 µM), for inactives: top-dose activation, hits mostly activators | actives 1.1% (n = 380,000) | AID 624202; also: potency is read from the fitted curve at half-maximal effect; nearly all actives have a fitted effect of over 80% in size
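MCF7-BRCA1-FFLuc, 2000 cells/well; 2 h attach, 37 °C/5% CO2; compound 48 h; luciferase substrate 15 min; luminescence end-point. Norm. to genistein 10 microM max activation and DMSO; concentration-response curves fitted.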
IL-2 act: IL-2 activation. IL-2 activation reporter assay, cell-based qHTS; stimulated with anti-CD3/CD4/CD28 beads; in transgenic mouse T cells. activation, % (series mostly up to about 46 µM). actives 0.065% (n = 360,000). AID 652025; in the data active = activation above about 50%; inconclusive = mostly about 30% to 49%; also: 0% is about no effect
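Readout is EGFP and DsRed signal by fluorescent plate cytometry after 18 h at 37 degrees C. Transgenic mouse T cells (750/well) received compound for 60 min before bead stimulation (anti-CD3, anti-CD4, anti-CD28); memory T cells served as non-tolerant control.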
TCR activator: T cell receptor activation. 330,000 tested, under 10 active. AID 504894. primary human leukocytes, anti-CD3, IL-2 HTRF, 48 h. Potency, µM (doses to about 9.22 µM), for inactives: at the highest dose activation of IL-2 secretion, actives largely listed as activators; also: % of control where 0% means no effect
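1) Mix primary human leukocytes, a-CD3 beads and compound. 2) Incubate 48 hr. 3) Add HTRF IL-2 reagents (a-IL-2-K, a-IL-2-d2).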
p53 reactivation: mutant p53 re-activation in reporter cells. actives 0.063% (n = 320,000). AID 504706. Potency, µM (top dose mostly 92.2 µM), for the others: at the top dose activity change, positive = activation, most hits filed as activators. H1299 p53-A138V BP100-luciferase reporter, luminescence, 24 h; also: potency is read from the fitted curve at half-maximal effect; % of control where 0% means no effect; nearly all actives have a fitted effect of over 45% in size
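H1299 (p53-null), stable ts p53-A138V + BP100-Luc; 1000 cells/well, Opti-MEM/10% FBS; cpd 4 pt, 1:5; 24 h, 37 deg C, 5% CO2; detection reagent 10 min RT; luminescence.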
* hit, by the source's call; u = inconclusive; x = not tested or not shown; ! = not confirmed by another sample; [ ] = dose if it differs, or a comment. Unless noted, calls follow the shape of the dose curve; as a rule, active = well fitted curve in the direction sought with a large enough effect; inconclusive = small, poorly fitted or top-dose-only effect, or another doubt; inactive = no such curve, though single readings can be large; an effect the other way counts as inactive or inconclusive.

SMILES	uPA generation	BRCA1 expr up	IL-2 act	TCR activator	p53 reactivation
O=C(NCC1COc2ccccc2O1)c1ccccc1 (centres undefined)	x	7.94µM*	2.3	0.7%	u
CC(C)Cc1cc(C(=O)NCc2cccs2)no1	-2.8%	12.6µM*	-3.2	-3.5%	u
OC(c1ccccc1)(c1nc(-c2ccc3ccccc3c2)cs1)C(F)(F)F (centres undefined)	x	-17.5%	-1.0	x	x
Cc1occc1C(=O)NNC(=O)C1CCCC1	1.7%	-2.7%	0.6	x	-4.4%
C=CCNC(=S)NNC(=O)COc1ccc(Br)cc1	10.9%	13.8%	0.4	0.6%[46.1 µM]	-0.3%
O=C(/C=C/c1ccc(-c2ccc(F)cc2)o1)N1CCCC1	-2.2%	3.98µM*	0.4	3.6%	23.6%
COc1ccc(-n2c(=O)c3sc4ccccc4c3n(C)c2=O)cc1	x	16.4%	x	x	x
CCc1ccc2oc(-c3cccc(NC(=O)C(C)(C)Oc4ccc(Br)cc4)c3)nc2c1	x	4.2%	x	x	x
Cc1cc(-c2ccccc2)nc(N2CCC(C(=O)NC(C)C)CC2)n1	x	2µM*	-0.9	-3.0%	7.9%
C(=C\c1ccccc1)/C=N/Nc1nc2ccccc2s1	-7.4%	7.94µM*	-0.2	-1.4%	u
CCC(=O)Nc1cccc(NC(=O)c2cc3ccccc3o2)c1	-5.6%	u	0.5	3.6%	u
O=C(COc1ccc(F)c(Cl)c1)c1ccc[nH]1	7.1%	92.6%	1.4	0.8%	17.9%
CN1OC[C@@H]2CN[C@H](c3cccc(-c4ccc(C#N)cc4)c3)C[C@@H]21	5.8%	0.0%	0.1	4.1%	x
Cc1ccc(Oc2cc([N+](=O)[O-])cc3c2C(=O)Nc2ccccc2O3)cc1	-4.3%	-61.1%	72.3*	1.0%[46.1 µM]	6.7%
Cn1cc(Cl)c(C(=O)N/N=C/c2ccc3c4c(cccc24)CC3)n1	u	1.26µM*	-3.0	2.2%	u
COc1ccc2[nH]c(C)c(C(=O)CN(C)CC(OC)OC)c2c1	x	-5.1%	x	x	x
Cc1ccc(-c2nc(N3CCCC(C)C3)c3ccccc3n2)cc1 (centres undefined)	x	0.0%	x	x	x
CCN=c1scc(-c2ccco2)n1/N=C/c1ccc(OC)c(O)c1	-3.4%	6.31µM*	2.8	0.5%	x
COc1c(C(=O)NNC(=O)c2ccccc2Cl)csc1Br	-12.8%	10µM*	1.4	-10.1%	13.0%
CC(N=c1ccccn1C(=O)Nc1ccc(F)cc1)c1ccco1 (centres undefined)	2.8%	24.9%	-3.0	5.8%	2.5%
CC(=O)Nc1cccc(-c2cn3ccc(C)cc3n2)c1	u	u	0.7	-1.4%	2.3%
CN(Cc1ccccc1)c1ccc(/C=C/c2sc3ccccc3[n+]2C)cc1	x	-60.8%	x	x	x
COc1ccc(C2N=C(c3ccccc3)NO2)cc1OC (centres undefined)	0.3%	70.2%	-0.9	-24.8%	u
Cc1ccc(S(=O)(=O)n2nc(-c3ccccc3)nc2NCc2ccccc2Cl)cc1	x	2.3%	x	x	x
CCOC(=O)C(=O)N(Nc1ccc(C)cc1)c1ccc(C)cc1	-1.7%	11.2µM*	0.1	-0.4%	4.8%
SMILES	uPA generation	BRCA1 expr up	IL-2 act	TCR activator	p53 reactivation
CC(C)Sc1nnc(NC(=O)c2ccc3c(c2)OCO3)s1	1.4%	2.51µM*	-0.5	4.2%	u
COc1ccc(S(=O)(=O)N2CCN(CC(=O)Nc3ccc(Cl)c(C(F)(F)F)c3)CC2)cc1	x	-60.1%	x	x	x
O=[N+]([O-])c1cc([N+](=O)[O-])c2nonc2c1Nc1ccccc1O	5.62µM*	-55.7%	-2.0	-0.2%	18.1%
CCN1/C(=C/c2ccc3cc(C)ccc3[n+]2CC)Sc2ccccc21	u	-66.6%	90.4*	4.2%	u
C=CCNCCCCOc1ccc(OCc2ccccc2)cc1	11.2µM*	u	0.0	-5.3%	21.9%
O=S(=O)(CC(CN1CCCCC1)N1CCCCC1)c1ccccc1 (centres undefined)	8.91µM*	-78.0%	-0.5	9.3%	-11.0%
O=C(NC1=NCCS1)c1ccc(Cl)cc1	-29.9%	7.94µM*	-2.7	0.4%	x
COc1ccc(OCc2csc(N)n2)cc1	-6.0%	10µM*	4.6	-0.7%	u
Cc1nc2ccc3nc(NC(=O)c4ccc5c(c4)OCCO5)sc3c2s1	1.2%	8.91µM*!	-1.5	8.7%	3.0%
CCC(C)Cn1cnc2c(SCc3ccccc3F)nc(N)nc21 (centres undefined)	-3.1%	12.8%	-0.9	15.0%	x
Cc1ccccc1-c1nc(Cc2ccccc2)no1	12.8%	10µM*	-2.3	1.5%	u
Cc1ccccc1C(c1c(C)n(C)n(-c2ccccc2)c1=O)c1c(C)n(C)n(-c2ccccc2)c1=O	x	-8.3%	x	x	x
COc1ccc(CCN(C)C(=O)CCc2nnc(-c3ccccc3)o2)cc1OC	-9.6%	u	-3.7	4.0%	10.2%
Cc1c(Cl)cccc1Nc1nc(N)nc(CSc2ncccn2)n1	x	10µM*	0.2	-10.1%	9.0%
Cc1cc(C)nc(Nc2ccc(O)cc2)n1	-0.6%	19.2%	-2.1	-4.8%	2.7%
C#CCCc1cscc1/C=[N+](\[O-])c1ccc(C(=O)OCC)cc1	2.6%	6.31µM*	1.9	1.0%	20.9%
COc1ccc(-c2cc(C(F)(F)F)n3nc(C(=O)NCC45CC6CC(CC(C6)C4)C5)cc3n2)cc1	x	-6.0%	x	x	x
CCn1c(O)c(C=Nc2ccccc2)sc1=S	2.4%	3.16µM*	3.8	-5.5%	u
COc1ccc(-c2nc3nc(C)cc(N4CCN(c5cccc(C(F)(F)F)c5)CC4)n3n2)cc1	x	-7.2%	x	x	x
Cc1cccc2cc(C#N)c(N3CCN(C)CC3)nc12	-0.2%	10.6%	-2.8	3.0%	-1.6%
CCOc1ccc(NC(=O)Nc2ccon2)cc1	u	10µM*	0.6	2.9%	u
CCSc1ccc(/C(N)=N/OC(=O)c2cccs2)cn1	-6.0%	10µM*	-3.5	-1.6%	u
O=[N+]([O-])c1cc(/C=N/O)ccc1Oc1cccc(Cl)c1	-7.5%	-3.2%	-2.0	-0.7%	14.3%
Clc1ccc(-c2nnc(CCc3ccccc3)o2)c(Cl)c1	-11.7%	11.2µM*	0.6	2.1%	21.7%
O=C(/C=C/c1ccc(Cl)cc1Cl)Nc1cccc(S(=O)(=O)NC2=NCCC2)c1	4.47µM*	u	-0.9	-9.6%	-7.7%
SMILES	uPA generation	BRCA1 expr up	IL-2 act	TCR activator	p53 reactivation
C=CCn1c(O)c(C=Nc2ccccc2)sc1=S	2.3%	u	-0.3	3.8%	22.0%
COc1ccccc1C(=O)NCCC(=O)NC1CCC(C)CC1 (centres undefined)	-18.8%	8.91µM*	-0.3	x	u
CCN(C(=O)Cn1c(=O)n(CCCS(=O)(=O)C2CCCCC2)c(=O)c2ccccc21)c1cccc(C)c1	x	-6.6%	x	x	x
COc1ccccc1CNc1ccc(-c2nc(C)no2)cc1[N+](=O)[O-]	x	-18.1%	x	x	x
CC(=O)c1cnc2c(-c3cccc(Br)c3)cnn2c1C	-2.4%	8.91µM*	0.0	16.7%[46.1 µM]	u
COc1ccc(OCC(=O)Nc2ccc(-c3nc4cc(C)c(C)cc4o3)cc2)cc1	x	-28.0%	x	x	x
